IDE exosite inh – insulin-degrading enzyme (human) exo-site inhibition | purified IDE, FL-6b probe fluorescence polarization; stronger effect = lower value | hit rate 6.3% among 17,000 | P14735 | z-score at 20 µM;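 active means z-score of -3 or lower, meaning strong loss of probe binding signal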;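 further: His-tagged human IDE residues 42-1019 made in E. coli with 30 nM FL-6b probe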
Target sequence (P14735 42-1019 limits assumed): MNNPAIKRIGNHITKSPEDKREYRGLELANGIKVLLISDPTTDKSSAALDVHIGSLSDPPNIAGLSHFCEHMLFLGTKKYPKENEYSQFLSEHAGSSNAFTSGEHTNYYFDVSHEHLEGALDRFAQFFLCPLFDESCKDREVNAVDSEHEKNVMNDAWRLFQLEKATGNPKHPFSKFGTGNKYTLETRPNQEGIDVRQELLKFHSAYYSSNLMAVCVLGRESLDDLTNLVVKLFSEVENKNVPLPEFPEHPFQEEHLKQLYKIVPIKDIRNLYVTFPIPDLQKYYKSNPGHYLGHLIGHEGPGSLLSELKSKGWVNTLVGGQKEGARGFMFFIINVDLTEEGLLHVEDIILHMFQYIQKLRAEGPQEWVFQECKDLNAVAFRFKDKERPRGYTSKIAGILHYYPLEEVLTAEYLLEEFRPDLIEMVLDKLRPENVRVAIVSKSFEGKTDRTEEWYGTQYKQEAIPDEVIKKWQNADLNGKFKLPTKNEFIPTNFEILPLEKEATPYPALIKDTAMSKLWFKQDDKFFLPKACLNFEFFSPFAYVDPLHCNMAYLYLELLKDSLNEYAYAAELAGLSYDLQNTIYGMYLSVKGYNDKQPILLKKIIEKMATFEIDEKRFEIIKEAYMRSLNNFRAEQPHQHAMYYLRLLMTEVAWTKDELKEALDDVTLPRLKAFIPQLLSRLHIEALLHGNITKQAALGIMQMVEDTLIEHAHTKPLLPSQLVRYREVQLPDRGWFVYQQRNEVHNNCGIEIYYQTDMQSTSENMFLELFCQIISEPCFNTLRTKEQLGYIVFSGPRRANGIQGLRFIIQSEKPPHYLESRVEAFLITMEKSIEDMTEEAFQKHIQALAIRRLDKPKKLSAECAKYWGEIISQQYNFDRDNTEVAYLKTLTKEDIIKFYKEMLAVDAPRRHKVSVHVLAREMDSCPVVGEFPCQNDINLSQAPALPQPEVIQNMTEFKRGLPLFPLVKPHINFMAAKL
* = called active by the depositor. Only a selection was taken, and hits are over-represented in it overall.

SMILES	IDE exosite inh
COc1ccc2c3c([nH]c2c1)[C@H](CO)NCC31CN(Cc2cc(F)ccc2F)C1	-0.042
COc1cccc(C#Cc2ccc([C@@H]3[C@@H](CO)N4C(=O)CN(S(=O)(=O)c5ccccc5C)C[C@@H]34)cc2)c1	0.34
O=C(C[C@H]1CC[C@H]2[C@@H](COC[C@H](O)CN2CCc2ccccc2)O1)NCCCN1CCOCC1	0.21
CCCC#Cc1ccc([C@H]2[C@H](CO)N3C(=O)CN(C(=O)CN4CCOCC4)C[C@@H]23)cc1	1.2
COc1ccc(C#Cc2ccc([C@@H]3[C@@H](CO)N4C(=O)CN(C(=O)C5CCOCC5)C[C@H]34)cc2)cc1	1.6
O=C(C[C@@H]1CC[C@H](NC(=O)Nc2ccc(C(F)(F)F)cc2)[C@@H](CO)O1)NCc1cccc(F)c1	1.9
O=C(Nc1ccccc1)N1CCCCN2[C@H](CO)[C@H](c3ccc(-c4ccncc4)cc3)[C@H]2C1	2.6
CCCC#Cc1ccc([C@@H]2[C@@H](CO)N3C(=O)CN(C(=O)CN4CCOCC4)C[C@@H]23)cc1	4.9
COc1cccc(C#Cc2ccc([C@H]3[C@H]4CN(C(=O)c5ccccc5)CC(=O)N4[C@H]3CO)cc2)c1	-0.5
O=C(Nc1ccccc1)N1CCCCN2[C@H](C1)[C@@H](c1ccc(C#Cc3ccccc3)cc1)[C@@H]2CO	0.19
CS(=O)(=O)N1CC(=O)N2[C@H](C1)[C@H](c1ccc(C#CCc3ccccc3)cc1)[C@@H]2CO	-3.4*
CC(C)[C@H]1C(=O)N[C@H](c2cccc(Cl)c2)CC=CC[C@@H](C)Oc2ccccc2C(=O)N1C (mixture of isomers)	1.3
CS(=O)(=O)N1[C@H](CO)[C@H](c2ccccc2-c2ccc(F)cc2)[C@@H]1C#N	-0.52
COCC#Cc1ccc([C@@H]2[C@H]3CN(C(=O)COC)CCCCN3[C@H]2CO)cc1	0.85
CN(C)C(=O)c1ccc(-c2ccc([C@@H]3[C@@H](CO)N4C(=O)CN(C(=O)C5CCC5)C[C@@H]34)cc2)cc1	-0.014
COc1ccc(-c2ccc([C@H]3[C@H](CO)N4C(=O)CN(C(=O)C5CC5)C[C@@H]34)cc2)cc1	-0.25
C/C=C/c1ccc([C@H]2[C@@H](CO)N3C(=O)CN(C(=O)Nc4ccc(F)cc4)C[C@@H]23)cc1	0.88
O=C(CN1CCOCC1)N1CC(=O)N2[C@H](CO)[C@@H](c3ccc(/C=C/c4ccccc4)cc3)[C@@H]2C1	-4.4*
COc1ccc(C[C@H]2CCn3nncc3COC[C@@H](CC(C)C)NC2=O)cc1	-0.5
CN(C)CC(=O)N1CC(=O)N2[C@@H](CO)[C@H](c3ccc(-c4ccc(C#N)cc4)cc3)[C@@H]2C1	2.8
CO[C@@H]1CN(C)C(=O)c2ccc(NC(=O)Nc3ccccc3)cc2OC[C@@H](C)N(C(=O)CC2CC2)C[C@@H]1C	-0.23
CC(C)CC#Cc1ccc([C@H]2[C@H](CO)N3C(=O)CN(C(=O)c4cccc(F)c4)C[C@@H]23)cc1	-0.25
O=C(NC1CCCC1)N1CCCCN2[C@H](CO)[C@@H](c3ccc(-c4ccccc4)cc3)[C@H]2C1	1.8
CCCNC(=O)N1C[C@@H]2[C@H](c3ccccc31)[C@@H](CO)N2C(=O)Nc1ccccc1F	-0.32
CCCC#Cc1cnc2c(c1)C(=O)N([C@@H](C)CO)C[C@@H](C)[C@@H](CN(C)C(=O)Nc1cc(F)ccc1F)O2	-0.044
SMILES	IDE exosite inh
CN(C)CCCNC(=O)C[C@H]1CC[C@H]2[C@@H](COC[C@@H](O)CN2CC2CC2)O1	0.63
COCC(=O)Nc1ccc2c(c1)[C@H]1C[C@H](CC(=O)N[C@H](C)c3ccccc3)O[C@@H](CO)[C@H]1O2	-1.5
CCC(=O)N1CC2(C1)CN(Cc1cccc(Cl)c1)[C@@H](CO)c1[nH]c3cc(OC)ccc3c12	-3.3*
CO[C@H]1CN(C)C(=O)c2ccc(NC(=O)c3nc4ccccc4s3)cc2OC[C@@H](C)N(Cc2cccnc2)C[C@H]1C	-0.67
O=C(CC1CC1)N1CC(=O)N2[C@H](C1)[C@H](c1ccc(/C=C/c3ccccc3)cc1)[C@@H]2CO	-3.8*
COc1ccc(C(=O)Nc2ccc3c(c2)C(=O)N(C)[C@@H]2CC[C@H](CC(=O)NCC4CC4)O[C@H]2CO3)cc1	0.33
O=C(Nc1ccc(F)cc1)N1[C@@H](CO)[C@@H]2c3ccccc3NC[C@@H]21	-0.52
O=C(c1ccncc1)N1CCCCN2[C@@H](CO)[C@H](c3ccc(C#Cc4ccccn4)cc3)[C@@H]2C1	-1.1
COc1cccc(-c2ccc([C@H]3[C@H](CO)N4C(=O)CN(C(=O)NC(C)C)C[C@@H]34)cc2)c1	-6.9*
COCC(=O)N1CCCCN2[C@@H](CO)[C@@H](c3ccc(-c4cccc(C)c4)cc3)[C@@H]2C1	-6.7*
N#C[C@H]1[C@H](c2ccc(C#Cc3ccccc3F)cc2)[C@@H](CO)N1C(=O)C1CCC1	3.7
COCC#Cc1ccc([C@H]2[C@H]3CN(S(=O)(=O)c4ccccc4C)CCCCN3[C@H]2CO)cc1	5.4
COCCNC(=O)C[C@H]1CC[C@H]2[C@@H](COC[C@@H](O)CN2S(=O)(=O)c2ccccc2F)O1	-0.22
O=C(c1ccccn1)N1[C@@H](CO)[C@@H](c2ccccc2)C12CN(Cc1ccccc1F)C2	0.85
CC(=O)N1CC(=O)N2[C@H](C1)[C@H](c1ccc(C#Cc3cccnc3)cc1)[C@@H]2CO	-0.76
CC(=O)N1CCCCN2[C@@H](CO)[C@H](c3ccc(-c4cccc(C(=O)N(C)C)c4)cc3)[C@@H]2C1	4.6
O=C(NC[C@H]1[C@@H](c2ccccc2)[C@@H](CO)N1CC1CCCC1)c1cccnc1	0.35
COc1cccc(-c2ccc([C@@H]3[C@@H](CO)N4C(=O)CN(C(=O)CN5CCOCC5)C[C@H]34)cc2)c1	-3.8*
O=C(NC1CCCC1)N1CC(=O)N2[C@H](C1)[C@@H](c1ccc(-c3cccnc3)cc1)[C@@H]2CO	-5.8*
Cc1cccc(-c2ccc(C3[C@@H]4CN(C(=O)C5CCOCC5)C[C@H]3N4)cc2)c1 (stereo partly specified)	-5.1*
O=C(Nc1ccccc1)N1CCCCN2[C@@H](CO)[C@@H](c3ccc(Br)cc3)[C@@H]2C1	4.9
CCC(=O)N1[C@H](CN(CC)C(=O)c2ccc(F)cc2)[C@H](c2ccccc2)[C@@H]1CO	2.1
COc1ccc2c3c([nH]c2c1)[C@H](CO)N(CC1CC1)CC31CCN(C(=O)Nc2cccc(F)c2)CC1	-0.44
C[C@H](CO)N1C[C@H](C)[C@H](CN(C)CC2CC2)Oc2ccc(NC(=O)CCC(F)(F)F)cc2CC1=O	-0.14
CCCNC(=O)N1CC(=O)N2[C@H](CO)[C@@H](c3ccc(-c4ccc(C)cc4)cc3)[C@@H]2C1	-0.42
SMILES	IDE exosite inh
N#C[C@@H]1[C@H](c2ccccc2-c2cccc(F)c2)[C@H](CO)N1C(=O)c1cccnc1	-0.45
Cc1ccc(-c2ccc([C@@H]3[C@@H](CO)N4C(=O)CN(C(=O)Nc5cccc(F)c5)C[C@@H]34)cc2)cc1	2.8
Cc1ccccc1-c1ccc([C@H]2[C@H]3CN(C(=O)c4ccc(F)cc4)CC(=O)N3[C@H]2CO)cc1	-4.3*
CN1CCN(C(=O)C[C@H]2CC[C@@H]3[C@H](COC[C@H](O)CN3Cc3cccc(-c4ccncc4)c3)O2)CC1	-1
COc1ccc(NC(=O)N2CCCCN3[C@H](CO)[C@H](c4ccc(-c5ccccc5C)cc4)[C@@H]3C2)cc1	-0.82
O=C1CN(Cc2ccccc2)C[C@H]2[C@H](c3ccc(-c4ccccc4F)cc3)[C@H](CO)N12	-1.1
CN1C(=O)c2cc(NC(=O)Nc3ccccc3Cl)ccc2OC[C@H]2O[C@H](CC(=O)O)CC[C@H]21	-0.35
COc1cccc(-c2ccc([C@@H]3[C@H]4CN(S(=O)(=O)c5cn(C)cn5)CCCCN4[C@H]3CO)cc2)c1	-5.5*

Compound activity as filed in PubChem.
